Data taken from the supplement of paper PMC12636033.
± gives the standard deviation of the averaged measurements. Whole data set: some 33,000 sequences, median “E-score (rank enrichment, -0.5 to 0.5)” near -0.0043, cut for the highest 2% near 0.24. Shown is part of a subset that was picked to be rich in the highest values.

What follows are sequences tested on 2Sp-muMax20 (muMax20 with two 2,6-bis(methyl)pyridine Cys staples) (assay: PBM 8-mer E-score (E-score (rank enrichment, -0.5 to 0.5)); higher = stronger preferential binding).
Experimental: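 Protein binding microarray (universal PBM chip covering all 10-mers in fixed probe flanks) with chemically synthesized human Max(13-93) bHLH-LZ analogs (not full-length Max) bearing noncanonical residues (hArg, Tha, Aib, Nle at 65) and aromatic Cys staples. Read-out per 8-mer (and its reverse complement): E-score (rank-based enrichment, -0.5 to 0.5) and Z-score of median probe intensity.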

Row | Sequence | PBM 8-mer E-score
1 | CACACATA | 0.061 ± 0.0022
2 | ACGTGTAC | 0.132 ± 0.017
3 | ACGTGGAA | 0.188 ± 0.014
4 | CATCCCCA | 0.145 ± 0.0068
5 | CAGCATGC | 0.245 ± 0.055
6 | ACACGTGC | 0.407 ± 0.024
7 | ATATCATG | 0.147 ± 0.035
8 | CCCTATCC | -0.0867 ± 0.098
9 | CCGAGCTC | -0.137 ± 0.0056
10 | GCAATCCC | 0.107 ± 0.035
11 | CTAGGACC | -0.182 ± 0.025
12 | AACCTCTG | -0.064 ± 0.059
13 | ACTGTATA | 0.213 ± 0.085
14 | TACGTGGA | 0.0461 ± 0.0044
15 | GGCACTGA | -0.138 ± 0.064
16 | TACATGTA | 0.265 ± 0.051
17 | CCCTAAAG | 0.134 ± 0.057
18 | CCATGGGG | -0.0568 ± 0.073
19 | AAGGCGAG | -0.114 ± 0.11
20 | GCTAGCTA | -0.00454 ± 0.02
21 | AAGCTGAA | 0.104 ± 0.047
22 | ATTAACAA | 0.161 ± 0.042
23 | ATATGGAG | 0.127 ± 0.014
24 | ATTAACAC | 0.306 ± 0.05
25 | ACGTGCAT | 0.195 ± 0.096
26 | ACTGTAGG | 0.0115 ± 0.027

Row | Sequence | PBM 8-mer E-score
27 | CCATCGAA | -0.00649 ± 0.052
28 | CACTGACA | -0.147 ± 0.062
29 | CCAGCTTA | -0.129 ± 0.07
30 | CGCATTAA | 0.0861 ± 0.014
31 | GGGATCGA | 0.0419 ± 0.04
32 | CTAAATTA | -0.0028 ± 0.045
33 | ACGAAGAA | 0.16 ± 0.06
34 | CAAGGCCG | -0.065 ± 0.016
35 | ATCACGCG | 0.247 ± 0.015
36 | AGTCACGC | 0.26 ± 0.037
37 | AGGAATAA | 0.0163 ± 0.077
38 | GTGACTAA | 0.0929 ± 0.037
39 | CGGGTATA | 0.0393 ± 0.086
40 | CTTTACGA | -0.0477 ± 0.0036
41 | AGCGCCAC | -0.0643 ± 0.017
42 | CCTATCCC | 0.0952 ± 0.097
43 | CAGCGGGG | -0.157 ± 0.043
44 | CAAAATTA | 0.15 ± 0.063
45 | AATGAATC | -0.0131 ± 0.0047
46 | AACCACGC | 0.0757 ± 0.035
47 | AGGGGACT | -0.0296 ± 0.079
48 | ACACAGAA | 0.0709 ± 0.022
49 | CCCCCAGC | -0.295 ± 0.034
50 | ACCATGCA | 0.187 ± 0.0036
51 | CTTGATTA | 0.0552 ± 0.1
52 | AGACCCCA | 0.284 ± 0.052

Row | Sequence | PBM 8-mer E-score
53 | CGTGATCA | 0.245 ± 0.036
54 | CATTCCTA | 0.0858 ± 0.042
55 | CCCCGCCG | 0.131 ± 0.011
56 | CTCATGAG | 0.319 ± 0.028
57 | CCCGTGGC | -0.328 ± 0.013
58 | ACCCCATA | 0.107 ± 0.075
59 | GACGCGCC | -0.0693 ± 0.078
60 | ACCTACAG | 0.0593 ± 0.044
61 | GAGCTATC | 0.0105 ± 0.011
62 | CTGCGTAA | -0.0976 ± 0.042
63 | TAGAGACA | -0.0515 ± 0.021
64 | CATACGTA | 0.297 ± 0.012
65 | GACACTCA | -0.155 ± 0.12
66 | CCCCGCCC | 0.295 ± 0.048
67 | TATTAATA | 0.274 ± 0.1
68 | ATGCTTGG | 0.102 ± 0.0062
69 | ACCGCGTG | 0.284 ± 0.038
70 | GGCACCAA | 0.0196 ± 0.084
71 | ATATCCCG | 0.0776 ± 0.056
72 | ACAACGGA | -0.0195 ± 0.029
73 | AATACGTA | 0.206 ± 0.064
74 | TCGCCCAA | 0.0937 ± 0.081
75 | ACGCCCTA | -0.000715 ± 0.088
76 | CCACGTTA | 0.252 ± 0.044
77 | GGTTGCAA | 0.0477 ± 0.016
78 | CTCACCAC | 0.0921 ± 0.082

Row | Sequence | PBM 8-mer E-score
79 | CTGGGATA | -0.0899 ± 0.077
80 | ACCTTTGG | -0.277 ± 0.058
81 | GCCCCATA | 0.29 ± 0.019
82 | ATTGTACA | 0.26 ± 0.016
83 | TTCGGCAA | 0.0437 ± 0.12
84 | ATACTGAT | 0.2387 ± 0.00027
85 | CCTGATTA | 0.0465 ± 0.018
86 | AGCGGGGC | -0.0319 ± 0.078
87 | GATTAAGA | -0.00249 ± 0.0063
88 | CGCTACCA | -0.1194 ± 0.00063
89 | CCGTTCAA | 0.137 ± 0.026
90 | CAAAAGGC | 0.0445 ± 0.053
91 | AGTAGGGG | 0.24 ± 0.072
92 | AACGTGAG | 0.0157 ± 0.023
93 | ATTCTAGG | -0.0261 ± 0.025
94 | CCTCGCGC | -0.0606 ± 0.077
95 | ACATGCAG | 0.0533 ± 0.012
96 | CTCATGTA | 0.0793 ± 0.033
97 | AACGCGAC | 0.0983 ± 0.018
98 | ACCGCCCG | -0.242 ± 0.065
99 | GATAAAAA | 0.17 ± 0.036
100 | CATGCTCG | 0.116 ± 0.052
101 | CGCGAGGC | -0.0315 ± 0.0085
102 | GTTGATTA | 0.25 ± 0.057
